High-throughput results: PubChem BioAssay, NMMLSC
Rab7 wt modul: modulators of GTP binding to dog Rab7 wildtype GTPase | GST-Rab7 beads, fluorescent GTP binding, flow cytometry; actives lie on both sides; untreated = 100%, excess cold GTP = 0% | GTP binding activity (percent of control), % at 10 µM | 190,000 tested, 0.055% active;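 active = fluorescent GTP binding to Rab7 beads changed by at least 20 points from the 100% baseline, either direction, mostly lower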;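 also: median green fluorescence of bound Bodipy-FL-GTP per Rab7 bead population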
Cdc42 wt GTP: modulators (inhibitors or activators) of GTP binding to human Cdc42 wildtype. P60953. GST-Cdc42 beads, Bodipy-GTP binding, flow cytometry; actives lie on both sides. percent activity (GTP binding), % at 10 µM. 190,000 tested, 0.2% active;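 active = percent activity GTP binding at least 20 points away from the 100% baseline, either down as inhibitor or up as activator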;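 also: median bead fluorescence of bound Bodipy-FL-GTP at 100 nM; below 100% means less GTP binding so inhibitor and above means activator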
Target sequence (P60953 whole entry, looked up): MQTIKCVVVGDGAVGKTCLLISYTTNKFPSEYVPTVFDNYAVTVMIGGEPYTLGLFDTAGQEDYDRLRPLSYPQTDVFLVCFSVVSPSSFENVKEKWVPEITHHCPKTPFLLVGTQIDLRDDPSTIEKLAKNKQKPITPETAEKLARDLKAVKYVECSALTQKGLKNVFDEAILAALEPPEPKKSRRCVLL
Rab2 wt GTP: changes GTP binding to wildtype dog Rab2A, up or down. GST-Rab2 wt beads, Bodipy-GTP binding, flow cytometry. 190,000 tested, 0.19% active. GTP binding activity, % at 10 µM;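 active = GTP binding activity at least 20 points away from 100%, either lowered or raised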
HRas wt GTP bind: human HRas wildtype GTP binding, change in either direction | P01112 | GST-Ras wt beads, Bodipy-FL-GTP binding, flow cytometry; actives lie on both sides | GTP binding activity, % at 10 µM | 190,000 tested, 0.14% active;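 active = GTP binding activity at least 20% away from the 100% baseline, either lowered as inhibitor or raised as activator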
Target sequence (P01112 whole entry, looked up): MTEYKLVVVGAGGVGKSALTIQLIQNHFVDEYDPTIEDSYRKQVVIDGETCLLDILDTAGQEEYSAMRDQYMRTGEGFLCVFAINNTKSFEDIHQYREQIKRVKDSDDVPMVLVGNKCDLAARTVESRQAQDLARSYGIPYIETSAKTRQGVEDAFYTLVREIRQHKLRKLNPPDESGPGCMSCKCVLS
Rac1 mut GTP: alters GTP binding to activated mutant human Rac1; P63000; AID 764; percent activity (GTP binding), % at 10 µM; 190,000 tested, 0.11% active; GST-Rac1 activated beads, fluorescent GTP binding, flow cytometry; actives lie on both sides; 100% means binding = to untreated wells;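 active = GTP binding at least 20 percentage points away from the 100% baseline, in either direction, so actives lie on both sides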
Rac1 wt GTP bind: alters GTP binding to wildtype human Rac1; 190,000 tested, 0.27% active; GTP binding activity (% of control), % at 10 µM; P63000; GST-Rac1 beads, fluorescent GTP binding, flow cytometry; actives lie on both sides; 0 = cold GTP competed, 100 = untreated;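 active = GTP binding activity at least 20 points away from the 100% control level, either lower or higher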
A number is an active result; - = inactive; [ ] = dose if it differs, or a comment. Sampled rows, rich in hits. Any-hit rate of the full collection: about 0.38%.

SMILES	Rab7 wt modul	Cdc42 wt GTP	Rab2 wt GTP	HRas wt GTP bind	Rac1 mut GTP	Rac1 wt GTP bind
O=[N+]([O-])c1ccc(Cl)cc1N1CCCCC1	-	-	-	-	-	-
CCOC(=O)c1nc(Nc2ccc(C(C)=O)cc2)c2ccccc2n1	-	-	-	-	-	78
NC1=NC(=O)/C(=C/c2cn(CCC(=O)O)nc2-c2ccc(Cl)cc2)S1	-	-	-	-	-	77.0
CCOc1c(Br)ccc2c1sc1nc[nH]c(=O)c12	-	-	-	-	-	-
CCN1C(=O)/C(=C/C=C2/Sc3ccc4ccccc4c3N2CCO)SC1=S	-	78.0	-	78.0	-	75.0
COc1ccc2c(C)nc(N/C(N)=N/S(=O)(=O)c3ccc(C)cc3)nc2c1	-	-	-	-	-	77
Cc1ccc(C)n1N1C(=O)/C(=C\c2ccc(Cl)cc2)SC1=S	-	-	-	-	-	-
O=C(O)C1CSC(c2coc3ccccc3c2=O)N1 (stereo unspecified)	-	-	-	-	-	-
Cc1cc(Br)ccc1SCC(=O)OCC(=O)NC1CCCC1	-	-	-	-	-	-
COc1ccccc1NS(=O)(=O)c1cccc(NC(=O)c2cc3ccccc3oc2=O)c1	-	-	-	-	-	-
CC(=O)Nc1ccc(-c2ccc3nnc(C)n3n2)cc1	-	-	-	-	-	-
O=C(O)COc1ccccc1/C=N/NC(=O)c1cc(-c2ccc(F)cc2)nc2ccccc12	-	-	-	-	-	78.0
Cc1cc(C)n2nc(SCCOc3ccc(F)cc3)nc2n1	-	68	74	73	-	68
CCCOc1ccc(C(CC(=O)O)NC(=O)c2sc3ccccc3c2Cl)cc1 (stereo unspecified)	-	72	75	77	69	76
CN1CCS/C1=C/C=C1/SC(=S)N(Cc2ccccc2)C1=O	-	-	-	-	-	-
Cc1cc(=O)oc(C)c1C(=O)NC1CCCCCCC1	-	-	-	-	-	-
CCOC(=O)C1=C(N)OC2=C(C(=O)CCC2)C1c1ccco1 (stereo unspecified)	-	-	-	-	-	-
Cc1nn(-c2ccc(F)cc2)c(Cl)c1/C=C(\CCC(=O)O)c1nc2ccccc2s1	79	68	76	-	65	72
Cn1cc(C=C2C(=O)CC(C)(C)CC2=O)c2ccccc21	20.0	31.0	32.0	38.0	34.0	33.0
O=C(O)c1cc(C(=O)O)cc(-c2ccc(/C=c3/sc4nc5ccccc5n4c3=O)o2)c1	-	-	79	-	-	-
COCCOC(=O)c1c(C)oc2ccc(OC(=O)c3ccc4c(c3)OCO4)cc12	79	77	76	-	73	75
CNC(=S)N=Nc1c(O)[nH]c2ccccc12	-	-	72	79	-	69
CCN1/C(=C\C=C2\C(=O)N(C)C(=S)N2C)Sc2ccccc21	-	-	-	-	-	-
Cc1ccc(C(=O)Nn2c(O)c(C=C3N=c4ccccc4=N3)sc2=S)cc1	-	73.0	-	73.0	79.0	72.0
O=C(CCNS(=O)(=O)c1cccc2nsnc12)N1CCN(c2ccccn2)CC1	-	122[activator]	-	-	-	138[activator]
COc1ccc(-c2nnc3ccc(SCC(=O)Nc4cc(C)on4)nn23)cc1OC	-	-	-	-	-	-
CCOC(=O)c1c(C)[nH]c(C)c1C(=O)COc1ncnc2cc([N+](=O)[O-])ccc12	74.0	64.0	63.0	70.0	-	63.0
CCOc1ccccc1NC(=O)CSc1ccc2nnc(-c3cccnc3)n2n1	-	65.0	64.0	69.0	76.0	58.0
O=c1cc(N2CCc3ccccc3C2)[nH]c(=O)n1-c1ccc(Cl)cc1	-	-	-	-	-	121[activator]
CCCS(=O)(=O)c1nnnn1-c1cccc(OC)c1	-	-	-	-	78	-
